Calls of active or inactive are those of the source.
How the values were obtained:
[1] = E. coli DRC41 culture turbidity changes, primary screen, E. coli filamentation inducer project, strain DRC41, OD650, 48 h (AID 1152);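 also: E. coli MC1000 strain DRC41 lacking acrAB efflux pump and sulA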; settings: E. coli DRC41 (acrAB sulA), higher = more signal, called active from +8 up or from −8 down
[2] = small-molecule binders of probe aLefty1, primary screen, biochemical, small-molecule microarray, 635/667 nm fluorescence (AID 1153); settings: higher = more signal;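 also: score merges spot fluorescence with signal-to-noise ratio from the scanned slide images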
[3] = PSAC antagonists in infected red cells, primary screen, cell-based, P. falciparum Indochina, OD700, 1 h (AID 1154); settings: P. falciparum Indochina infected RBC osmotic lysis, higher = more signal, called active from +8 up or from −8 down
[4] = PSAC antagonists in infected red cells, primary screen, cell-based, P. falciparum Indochina, OD700, 2 h (AID 1155);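 also: lysis reports solute entry through the parasite surface anion channel PSAC; channel blockers reduce lysis of infected cells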; settings: P. falciparum Indochina infected erythrocytes, osmotic lysis OD700; higher = more signal, called active from +8 up or from −8 down
[5] = osmotic lysis modulators in infected erythrocytes, primary screen, PSAC antagonist project, cell-based, P. falciparum Indochina, OD700, 3 h (AID 1156); settings: higher = more signal, called active from +8 up or from −8 down
[6] = PSAC antagonists in infected red cells, primary screen, cell-based, P. falciparum Indochina, OD700, 18 h (AID 1157); settings: P. falciparum Indochina infected erythrocytes, osmotic lysis OD700, 18 h; higher = more signal, called active from +8 up or from −8 down
[7] = modulators of S6 phosphorylation in cells, primary screen, cell-based, A549, cytoblot, luminescence, serum-stimulated (AID 1158); settings: A549 phospho-S6 cytoblot, 5 h, higher = more signal;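 also: serum-stimulated A549 lung adenocarcinoma cells; signal is phosphorylated S6 detected by cytoblot immunostaining with HRP secondary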
[8] = target: NADPH oxidase 2 (Homo sapiens) (UniProt P04839); experiment: NOX2-dependent H2O2 signal modulators, primary screen, NOX inhibitor project, cell-based, HEK293-NOX2, PMA-stimulated, Amplex Red fluorescence (AID 1159); settings: 45 min, higher = more signal, called active from +8 up or from −8 down; also: test concentration not given here
NADPH oxidase 2 (Homo sapiens), sequence (P04839 whole entry, looked up): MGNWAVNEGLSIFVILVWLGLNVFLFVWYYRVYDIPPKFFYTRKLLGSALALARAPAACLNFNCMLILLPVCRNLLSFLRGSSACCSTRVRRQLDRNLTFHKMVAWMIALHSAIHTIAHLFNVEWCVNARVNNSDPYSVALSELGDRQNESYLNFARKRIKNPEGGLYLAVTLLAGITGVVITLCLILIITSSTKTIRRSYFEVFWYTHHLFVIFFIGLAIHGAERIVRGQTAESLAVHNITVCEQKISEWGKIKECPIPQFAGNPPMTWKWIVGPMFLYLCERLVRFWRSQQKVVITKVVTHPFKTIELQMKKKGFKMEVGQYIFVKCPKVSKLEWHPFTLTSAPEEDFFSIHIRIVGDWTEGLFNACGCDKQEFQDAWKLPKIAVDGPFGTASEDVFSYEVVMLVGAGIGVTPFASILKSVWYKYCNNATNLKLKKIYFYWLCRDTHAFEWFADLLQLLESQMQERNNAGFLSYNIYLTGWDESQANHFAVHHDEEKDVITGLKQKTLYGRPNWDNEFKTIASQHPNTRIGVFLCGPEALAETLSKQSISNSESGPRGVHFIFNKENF

[9] = target: NADPH oxidase 4 (Homo sapiens) (UniProt Q9NPH5); experiment: NOX4-dependent H2O2 signal modulators, primary screen, NOX inhibitor project, cell-based, HEK293-NOX4, tetracycline-induced, Amplex Red fluorescence (AID 1160); settings: 45 min, higher = more signal, called active from +8 up or from −8 down
NADPH oxidase 4 (Homo sapiens), sequence (Q9NPH5 whole entry, looked up): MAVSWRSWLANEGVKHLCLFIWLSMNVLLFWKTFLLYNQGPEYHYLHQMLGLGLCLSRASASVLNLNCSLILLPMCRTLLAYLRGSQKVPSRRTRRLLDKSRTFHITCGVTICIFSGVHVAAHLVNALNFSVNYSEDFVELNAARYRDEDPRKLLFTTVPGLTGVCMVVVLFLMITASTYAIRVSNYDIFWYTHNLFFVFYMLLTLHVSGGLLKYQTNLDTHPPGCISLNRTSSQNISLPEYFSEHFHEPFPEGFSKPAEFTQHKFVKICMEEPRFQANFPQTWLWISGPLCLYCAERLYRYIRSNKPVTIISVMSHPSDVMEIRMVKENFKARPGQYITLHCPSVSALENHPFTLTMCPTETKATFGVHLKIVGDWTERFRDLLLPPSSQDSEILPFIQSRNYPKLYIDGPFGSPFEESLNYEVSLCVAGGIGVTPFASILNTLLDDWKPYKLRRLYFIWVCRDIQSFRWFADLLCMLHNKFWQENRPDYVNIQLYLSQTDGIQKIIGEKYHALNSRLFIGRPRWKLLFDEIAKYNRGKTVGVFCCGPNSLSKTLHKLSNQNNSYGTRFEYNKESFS

[10] = target: NADPH oxidase 5 (Homo sapiens) (UniProt Q96PH1); experiment: NOX5-dependent H2O2 signal modulators, primary screen, NOX inhibitor project, cell-based, HEK293-NOX5, Amplex Red fluorescence (AID 1161); settings: HEK293-NOX5, ionomycin, 45 min, higher = more signal
NADPH oxidase 5 (Homo sapiens), sequence (Q96PH1 whole entry, looked up): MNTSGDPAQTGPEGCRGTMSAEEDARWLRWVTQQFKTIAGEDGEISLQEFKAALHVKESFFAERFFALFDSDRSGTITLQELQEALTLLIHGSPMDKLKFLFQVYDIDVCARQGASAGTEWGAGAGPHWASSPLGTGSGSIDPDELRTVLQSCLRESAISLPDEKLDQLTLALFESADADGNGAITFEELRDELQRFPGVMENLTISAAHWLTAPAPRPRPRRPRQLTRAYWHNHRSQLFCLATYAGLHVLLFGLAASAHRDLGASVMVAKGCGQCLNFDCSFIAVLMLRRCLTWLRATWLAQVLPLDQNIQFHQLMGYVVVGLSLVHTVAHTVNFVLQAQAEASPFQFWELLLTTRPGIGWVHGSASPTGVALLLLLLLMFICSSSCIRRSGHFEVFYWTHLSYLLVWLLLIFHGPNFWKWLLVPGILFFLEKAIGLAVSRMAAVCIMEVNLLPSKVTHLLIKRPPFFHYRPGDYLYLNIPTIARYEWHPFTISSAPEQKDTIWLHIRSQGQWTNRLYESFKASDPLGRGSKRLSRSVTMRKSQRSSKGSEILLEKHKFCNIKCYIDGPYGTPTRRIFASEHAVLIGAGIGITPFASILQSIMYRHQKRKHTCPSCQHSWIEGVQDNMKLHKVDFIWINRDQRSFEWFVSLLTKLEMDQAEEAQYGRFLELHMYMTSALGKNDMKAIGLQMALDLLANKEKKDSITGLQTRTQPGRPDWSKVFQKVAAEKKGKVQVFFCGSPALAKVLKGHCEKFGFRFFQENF

[11] = A549 cell viability effects, profiling panel, calcein-AM fluorescence, 48 h, basal (AID 1162); settings: higher = more signal; also: test concentration not given here
[12] = adipocyte viability effects, profiling panel, cell-based, 3T3-L1 adipocytes, calcein-AM fluorescence, 48 h, basal (AID 1163); settings: 3T3-L1 adipocytes viability, higher = more signal; also: test concentration not given here
[13] = HepG2 cell viability effects, profiling panel, calcein-AM fluorescence, 48 h, basal (AID 1164); settings: higher = more signal; also: test concentration not given here
[14] = MM1S cell viability effects, profiling panel, calcein-AM fluorescence, 48 h, basal (AID 1165); settings: higher = more signal;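 also: viability of MM1S multiple myeloma cells under basal unstimulated conditions; test concentration not given here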
[15] = basal RPMI8226 viability, no added stimulus, profiling panel, cell-based, calcein-AM fluorescence, 48 h, PK04 Diversity Set (AID 1166); settings: RPMI8226 myeloma viability, higher = more signal;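 also: cells grown under basal conditions without added stimulus; test concentration not given here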
[16] = basal HepG2 mitochondrial membrane potential changes, profiling panel, cell-based, JC-1 fluorescence, 24 h, 100 nL compound (AID 1167); settings: higher = more signal; also: test concentration not given here
[17] = basal 3T3-L1 adipocyte mitochondrial potential changes, profiling panel, cell-based, JC-1 fluorescence, 3T3-L1 adipocytes, 24 h, 100 nL compound (AID 1168); settings: JC-1 mitochondrial fluorescence, higher = more signal, called active from +8 up or from −8 down; also: test concentration not given here
[18] = basal RPMI8226 mitochondrial membrane potential changes, profiling panel, cell-based, JC-1 fluorescence, 24 h, 100 nL compound (AID 1169); settings: RPMI8226 myeloma, JC-1 mitochondrial potential fluorescence, higher = more signal; also: test concentration not given here
[19] = basal MM1S mitochondrial membrane potential changes, profiling panel, cell-based, JC-1 fluorescence, 24 h, 100 nL compound (AID 1170); settings: higher = more signal; also: test concentration not given here
[20] = A549 lung cancer cell viability effects, profiling panel, resazurin fluorescence, 24 h, PK04 Diversity Set (AID 1171); settings: higher = more signal, called active from +8 up or from −8 down; also: test concentration not given here

| Structure (SMILES) | z-score [1] | composite z-score [2] | z-score [3] | z-score [4] | z-score [5] | z-score [6] | z-score [7] | z-score [8] | z-score [9] | z-score [10] | z-score [11] | z-score [12] | z-score [13] | z-score [14] | z-score [15] | z-score [16] | z-score [17] | z-score [18] | z-score [19] | z-score [20] |
| --- | --- | --- | --- | --- | --- | --- | --- | --- | --- | --- | --- | --- | --- | --- | --- | --- | --- | --- | --- | --- |
| COC(=O)C1(Cc2ccccc2)C=C2C(=C(C(C)C)C(=O)C2C)CN1 (stereo not given) | -1.72 (inactive) | 0.276 | 2.03 (inactive) | 0.326 (inactive) | 1.42 (inactive) | 0.592 (inactive) | 0.128 | -0.862 (inactive) | -5.34 (inactive) | -4.04 | -0.859 | 0.575 | -1.75 | -1.89 | -1.53 | -1 | -1.76 (inactive) | 0.838 | 0.0816 | -1.33 (inactive) |
| COCCCNC(=O)[C@@]1(Sc2ccc(C)cc2)CC(=O)N(Cc2cc(C(F)(F)F)cc(C(F)(F)F)c2)[C@@H]1c1ccc(CO)cc1 | 0.154 (inactive) | -0.0559 | 0.603 (inactive) | 0.591 (inactive) | 1.03 (inactive) | 0.302 (inactive) | -0.103 | 0.242 (inactive) | 0.521 (inactive) | 0.581 | 0.285 | -0.515 | 0.584 | 1.35 | 1.42 | 0.967 | 0.895 (inactive) | 0.786 | -0.422 | -1.07 (inactive) |
| CCOC(=O)C1=CC[C@@H](c2ccc([N+](=O)[O-])cc2)N(S(=O)(=O)c2ccc(C)cc2)[C@H]1c1ccccc1 | -0.785 (inactive) | 0.206 | 2.13 (inactive) | 1.6 (inactive) | 0.106 (inactive) | 0.903 (inactive) | -0.543 | 1.46 (inactive) | 1.1 (inactive) | 1.43 | -0.143 | -0.786 | 0.239 | -0.767 | -0.281 | 2.35 | -0.233 (inactive) | 1.21 | -1.25 | 0.807 (inactive) |
| C=CCN1C(=O)[C@@]2(O[C@@H](CCn3cc([C@H](O)c4ccccc4)nn3)[C@H]([Si](C)(C)c3ccc(OC)cc3)[C@H]2C)c2ccccc21 | 0.508 (inactive) | 0.276 | 7.57 (inactive) | 1.93 (inactive) | 1.04 (inactive) | 0.916 (inactive) | 0.32 | 0.997 (inactive) | 0.99 (inactive) | -1.6 | -1.05 | 0.432 | -1.49 | -2.7 | -4.27 | 1.06 | -0.644 (inactive) | -0.967 | -0.364 | -1.76 (inactive) |
| C=C(CCCC)C(=O)CC[C@@H](OC(=O)c1ccccc1-c1ccccc1C(=O)O)c1cccc(OCCO)c1 | -0.397 (inactive) | -0.168 | 22.3 (active) | 4.27 (inactive) | 1.11 (inactive) | 0.896 (inactive) | -0.348 | 2.86 (inactive) | -0.351 (inactive) | -1.08 | 0.78 | 1.12 | 0.215 | -3.41 | -3.91 | -1.88 | 0.584 (inactive) | -0.694 | 0.0735 | 0.675 (inactive) |
| [N-]=[N+]=Nc1ccccc1C[C@]1(C(=O)NCc2ccccc2)N=C(c2ccc(OCCCO)cc2)O[C@H]1c1ccccc1 | 0.383 (inactive) | 0.394 | 17.6 (active) | 3.08 (inactive) | 1.14 (inactive) | 0.786 (inactive) | -0.16 | -0.172 (inactive) | 1.45 (inactive) | 1.03 | -1.66 | -0.651 | -1.14 | -2.41 | -2.86 | 1.88 | -0.095 (inactive) | -1.13 | -1.73 | -0.395 (inactive) |
| COC(=O)[C@@]1(Cc2ccc(F)cc2)[C@H]2c3cc(C(=O)N4CCCC4)n(CCF)c3C[C@H]2CN1C(=O)c1ccccc1 | -0.379 (inactive) | 2.02 | 6.17 (inactive) | 0.237 (inactive) | 0.423 (inactive) | 0.715 (inactive) | 0.563 | 0.6 (inactive) | -0.248 (inactive) | -0.159 | -0.719 | 0.251 | 0.426 | -1.04 | -0.374 | 1.98 | -0.000991 (inactive) | -0.0725 | 0.26 | 0.763 (inactive) |
| C=CCC(OC(C)=O)[C@@H]1[C@@H](N(Cc2ccc(-c3ccccc3)cc2)C(=O)c2cccc3ccccc23)c2cc(OCCCO)ccc2N1C(=O)Cc1ccc2ccccc2c1 (stereo not given in full) | -0.316 (inactive) | -0.191 | 1.14 (inactive) | 0.355 (inactive) | -0.498 (inactive) | 0.283 (inactive) | 0.393 | 0.949 (inactive) | -0.22 (inactive) | -4.09 | -0.0841 | -0.38 | -0.0632 | -0.211 | -0.183 | 1.47 | -1.43 (inactive) | 1.22 | 0.313 | 0.74 (inactive) |
| CC1CC/C=C\[C@H]2OC34C=CCN(CCN5CCOCC5)C(=O)[C@H]3N(CCO)C(=O)[C@@H]4C2C(=O)O1 (stereo not given in full) | 0.413 (inactive) | 0.213 | 3.04 (inactive) | 0.397 (inactive) | -0.174 (inactive) | 0.38 (inactive) | -0.0354 | 0.994 (inactive) | 0.221 (inactive) | 2.07 | -0.507 | 1.44 | -0.186 | 0.237 | 0.143 | -0.382 | -0.533 (inactive) | 0.673 | 0.671 | -0.451 (inactive) |
